# Data as given in PubChem BioAssay (EPA / NIEHS).
# Inconclusive results are not listed. Calls of active or inactive are those of the source. Rule for the calls: active = hit-call score of the fitted dose curve at least 0.9, where 1 is the maximum; inconclusive = response in the unintended direction; inactive = score below 0.9.
# Assays:
# [1] = biological target: rat CYP2D1, Cyp2d1 (gene 266684) (UniProt P10633); experiment: NVS_ADME_rCYP2D1: NovaScreen (NVS) CYP450-related Enzyme Activity (ADME) Assay for rat CYP2D1 (AID 2283122)
# Chain of rat CYP2D1, Cyp2d1 (gene 266684) (P10633 whole entry, looked up): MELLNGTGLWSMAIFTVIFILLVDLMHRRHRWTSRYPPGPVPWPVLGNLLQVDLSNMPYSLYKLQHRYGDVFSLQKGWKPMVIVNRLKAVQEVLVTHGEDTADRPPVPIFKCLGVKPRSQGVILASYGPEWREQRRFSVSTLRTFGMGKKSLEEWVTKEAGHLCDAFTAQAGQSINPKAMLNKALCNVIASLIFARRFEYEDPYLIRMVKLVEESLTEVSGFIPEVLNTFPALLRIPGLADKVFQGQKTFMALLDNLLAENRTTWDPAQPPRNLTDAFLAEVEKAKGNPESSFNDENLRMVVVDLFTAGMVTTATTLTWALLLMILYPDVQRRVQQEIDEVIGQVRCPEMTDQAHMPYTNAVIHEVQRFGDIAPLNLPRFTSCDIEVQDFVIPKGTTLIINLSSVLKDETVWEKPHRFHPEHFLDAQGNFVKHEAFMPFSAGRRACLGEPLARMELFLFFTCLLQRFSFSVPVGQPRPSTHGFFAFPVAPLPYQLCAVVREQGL
# Procedure: (§1) NVS_ADME_rCYP2D1 is a biochemical, single-readout assay that uses extracted gene-proteins in a cell-free assay. Measurements were taken 0.75 hour after chemical dosing in a 96-well plate.NVS_ADME_rCYP2D1 is one of one assay component(s) measured or calculated from the NVS_ADME_rCYP2D1 assay. It is designed to make measurements of enzyme activity, a form of enzyme reporter, as detected with fluorescence intensity signals by Fluorescence technology.Data from the assay component NVS_ADME_rCYP2D1 was analyzed into 1 assay endpoint. This assay endpoint, NVS_ADME_rCYP2D1, was analyzed in the positive analysis fitting direction relative to Acetonitrile as the negative control and baseline of activity. Using a type of enzyme reporter, loss-of-signal activity can be used to understand changes in the enzymatic activity as they relate to the gene Cyp2d1. Furthermore, this assay endpoint can be referred to as a primary readout, because this assay has produced multiple assay endpoints where this one serves a enzymatic activity function. To generalize the intended target to other relatable targets, this assay endpoint is annotated to the cyp intended target family, where the subfamily is xenobiotic metabolism. […]
# rat CYP3A1, gene 25642 = experiment: NVS_ADME_rCYP3A1: NovaScreen (NVS) CYP450-related Enzyme Activity (ADME) Assay for rat CYP3A1 (AID 2283126)
# Outline: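 Cell-free recombinant CYP assay with fluorescent substrate, read 0.5 h after dosing. Screened at 10 uM in duplicate, hits at up to 20 uM in concentration-response; loss of signal versus acetonitrile baseline.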
# [2] = biological target: human AKT serine/threonine Kinase 1 (AKT1), AKT1 (gene 207) (UniProt P31749); experiment: NVS_ENZ_hAKT1: NovaScreen (NVS) Enzymatic Assay for human AKT serine/threonine Kinase 1 (AKT1) (AID 2283138)
# Chain of human AKT serine/threonine Kinase 1 (AKT1), AKT1 (gene 207) (P31749 whole entry, looked up): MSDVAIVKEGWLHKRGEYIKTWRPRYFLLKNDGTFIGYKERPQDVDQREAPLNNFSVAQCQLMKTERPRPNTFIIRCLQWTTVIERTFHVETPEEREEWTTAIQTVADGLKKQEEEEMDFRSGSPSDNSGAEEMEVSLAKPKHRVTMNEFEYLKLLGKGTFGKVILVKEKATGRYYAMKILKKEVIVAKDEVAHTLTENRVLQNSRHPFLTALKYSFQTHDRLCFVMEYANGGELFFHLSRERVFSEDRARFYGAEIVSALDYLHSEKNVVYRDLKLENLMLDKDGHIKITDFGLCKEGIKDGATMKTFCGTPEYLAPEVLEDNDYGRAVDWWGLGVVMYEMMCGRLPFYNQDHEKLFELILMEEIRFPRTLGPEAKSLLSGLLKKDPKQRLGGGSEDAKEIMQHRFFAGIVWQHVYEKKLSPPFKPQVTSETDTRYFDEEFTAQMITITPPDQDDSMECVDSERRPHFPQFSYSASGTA
# Outline: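 Signal loss relative to DMSO, measured by fluorescence after electrophoretic separation of substrate and product, indicates inhibition of recombinant enzyme. Readings at 1 h; screening at 25 uM, follow-up curves up to 50 uM.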
# [3] = biological target: rat CYP3A2, Cyp3a2 (gene 266682) (UniProt P05183); experiment: NVS_ADME_rCYP3A2: NovaScreen (NVS) CYP450-related Enzyme Activity (ADME) Assay for rat CYP3A2 (AID 2283128)
# Chain of rat CYP3A2, Cyp3a2 (gene 266682) (P05183 whole entry, looked up): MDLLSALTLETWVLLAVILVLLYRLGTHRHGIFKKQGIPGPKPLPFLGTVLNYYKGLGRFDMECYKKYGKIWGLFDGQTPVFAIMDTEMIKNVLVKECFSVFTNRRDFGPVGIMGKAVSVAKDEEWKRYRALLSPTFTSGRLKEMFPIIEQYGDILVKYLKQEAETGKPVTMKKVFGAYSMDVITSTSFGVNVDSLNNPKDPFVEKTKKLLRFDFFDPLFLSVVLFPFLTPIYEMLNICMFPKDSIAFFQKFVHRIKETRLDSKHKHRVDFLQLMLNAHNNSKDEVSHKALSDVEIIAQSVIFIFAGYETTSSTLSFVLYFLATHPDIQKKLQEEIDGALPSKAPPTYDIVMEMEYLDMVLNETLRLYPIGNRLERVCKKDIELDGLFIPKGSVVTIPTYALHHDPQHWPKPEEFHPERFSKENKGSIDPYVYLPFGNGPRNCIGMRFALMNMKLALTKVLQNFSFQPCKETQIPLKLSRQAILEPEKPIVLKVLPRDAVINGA
# Procedure: as §1, with “NVS_ADME_rCYP3A2” for “NVS_ADME_rCYP2D1”, “0.5” for “0.75”, “plate.NVS_ADME_rCYP3A2” for “plate.NVS_ADME_rCYP2D1”, “NVS_ADME_rCYP3A2,” for “NVS_ADME_rCYP2D1,”, “Cyp3a2.” for “Cyp2d1.”
# [4] = biological target: human Caspase 10 (CASP10), CASP10 (gene 843) (UniProt Q92851); experiment: NVS_ENZ_hCASP10: NovaScreen (NVS) Enzymatic Assay for human Caspase 10 (CASP10) (AID 2283133)
# Chain of human Caspase 10 (CASP10), CASP10 (gene 843) (Q92851 whole entry, looked up): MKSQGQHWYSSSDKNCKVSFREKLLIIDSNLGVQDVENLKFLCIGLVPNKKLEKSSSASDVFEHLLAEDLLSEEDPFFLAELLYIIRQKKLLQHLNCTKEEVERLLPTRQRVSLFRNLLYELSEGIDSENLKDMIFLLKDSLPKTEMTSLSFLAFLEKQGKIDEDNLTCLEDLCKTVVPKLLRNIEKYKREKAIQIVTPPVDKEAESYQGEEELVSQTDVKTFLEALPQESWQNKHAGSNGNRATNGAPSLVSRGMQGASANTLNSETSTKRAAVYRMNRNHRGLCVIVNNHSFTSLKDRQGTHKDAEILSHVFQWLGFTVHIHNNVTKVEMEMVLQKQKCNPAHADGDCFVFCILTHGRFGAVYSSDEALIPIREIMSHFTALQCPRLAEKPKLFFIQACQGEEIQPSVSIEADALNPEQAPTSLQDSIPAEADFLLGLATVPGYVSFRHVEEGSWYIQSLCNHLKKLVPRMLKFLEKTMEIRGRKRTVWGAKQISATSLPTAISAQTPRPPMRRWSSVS
# Outline: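 Recombinant human caspase-10 from E. coli, cell-free fluorogenic substrate assay read 1 h after dosing. Primary duplicate screen at 25 uM; hits (e.g. ≥30% inhibition) run singly in concentration-response up to 50 uM, normalised to DMSO.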
# [5] = biological target: human Acid Phosphatase 1 (ACP1), ACP1 (gene 52) (UniProt P24666); experiment: NVS_ENZ_hACP1: NovaScreen (NVS) Enzymatic Assay for human Acid Phosphatase 1 (ACP1) (AID 2283136)
# Chain of human Acid Phosphatase 1 (ACP1), ACP1 (gene 52) (P24666 whole entry, looked up): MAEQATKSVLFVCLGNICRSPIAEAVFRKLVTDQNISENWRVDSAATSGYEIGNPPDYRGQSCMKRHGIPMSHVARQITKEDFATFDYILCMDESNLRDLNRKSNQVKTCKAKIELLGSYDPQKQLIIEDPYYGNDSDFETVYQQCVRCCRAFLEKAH
# Outline: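 Recombinant enzyme expressed in Sf9 cells, tested cell-free; activity read by fluorescence with electrophoretic mobility shift separation of substrate and product, 1.5 h after dosing. Primary screen in duplicate at 25 uM, actives then run in concentration series; loss of signal versus DMSO.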
compound,measurement,setting,value
CCNc1nc(NC(C)C)nc(SC)n1,outcome,[1],inactive
same,AC50,"rat CYP3A1, gene 25642",6.58 µM (active)
same,outcome,[2],inactive
CCC(C)(CC)c1cc(NC(=O)c2c(OC)cccc2OC)on1,AC50,[3],0.981 µM (active)
Clc1ccc(C(Cl)(Cl)Cl)cc1,outcome,[4],inactive
O=C(O)C(F)(F)C(F)(F)C(F)(F)C(F)(F)C(F)(F)C(F)(F)C(F)(F)C(F)(F)C(F)(F)F,outcome,[4],inactive
CC1=C2C[C@H]3[C@@H](CC=C4C[C@@H](O)CC[C@@]43C)[C@@H]2CC[C@]12O[C@@H]1C[C@H](C)CN[C@H]1[C@H]2C,outcome,[5],inactive
O=C(O)C(F)(F)C(F)(F)C(F)(F)C(F)(F)C(F)(F)C(F)(F)C(F)(F)C(F)(F)F,outcome,[5],inactive
Cc1ccccc1CO[C@@H]1C[C@@]2(C(C)C)CC[C@]1(C)O2,outcome,[2],inactive
